hNpr1 antagonist: Natriuretic polypeptide receptor (hNpr1) antagonism - Primary qHTS | 76,000 compounds, 1.6% hits | Atrial natriuretic peptide receptor 1 (Homo sapiens), P16066 | HEK293 hNpr1 GloSensor cGMP, ANP-stimulated luminescence | AID 1347048, 2019 | Potency, µM (top dose mostly 46.3 µM), actives largely listed as inhibitors; calls by dose curve; further: nearly all actives have a fitted effect of over 60% in size
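Compound pre-incubated 30 min at room temperature on GloSensor-loaded HEK293 cells stably carrying hNpr1 and the pGS-40F cGMP biosensor. Stimulation uses hNppA at 0.1 nM final; luminescence is taken at baseline and 20 min post-agonist.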
FLuc inh: Firefly luciferase inhibition profiling of diverse chemical library using quantitative high-throughput screening | 76,000 compounds, 2.5% hits | Luciferin 4-monooxygenase (Photinus pyralis), P08659 | Potency, µM (series often up to 115 µM), most hits filed as inhibitors | purified P. pyralis luciferase, luminescence, biochemical; further: nearly all actives have a fitted effect of over 65% in size
Target sequence (P08659 whole entry, looked up): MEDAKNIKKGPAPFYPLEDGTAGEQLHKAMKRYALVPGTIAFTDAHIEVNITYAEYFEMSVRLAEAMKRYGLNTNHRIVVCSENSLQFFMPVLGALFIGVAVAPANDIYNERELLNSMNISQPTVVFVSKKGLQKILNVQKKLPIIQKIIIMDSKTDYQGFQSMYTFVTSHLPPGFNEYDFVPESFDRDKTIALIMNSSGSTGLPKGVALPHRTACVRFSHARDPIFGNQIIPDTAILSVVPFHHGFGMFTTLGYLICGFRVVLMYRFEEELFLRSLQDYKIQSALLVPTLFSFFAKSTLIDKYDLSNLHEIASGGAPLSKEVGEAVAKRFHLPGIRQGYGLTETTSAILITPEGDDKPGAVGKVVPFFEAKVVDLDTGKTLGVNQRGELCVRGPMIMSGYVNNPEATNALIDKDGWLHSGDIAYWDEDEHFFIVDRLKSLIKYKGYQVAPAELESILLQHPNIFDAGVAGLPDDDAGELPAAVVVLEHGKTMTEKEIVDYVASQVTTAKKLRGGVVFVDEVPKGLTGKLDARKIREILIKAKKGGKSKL
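Biochemical qHTS: compound (6-point titration) added to 10uM D-luciferin plus 10uM ATP in Tris acetate pH 7.5 buffer with Mg, Tween-20 and BSA, then purified enzyme at 10nM; light output imaged.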
HEK cytotox: Cytotoxic Profiling in HEK 293 Cell Line of Diverse Libraries Using Quantitative High-Throughput Screening; HEK 293 viability, ATP luminescence (CellTiter-Glo), 48-72 h; Potency, µM (doses to about 115 µM), hits mostly inhibitors; 94,000 compounds, 6.6% hits; AID 1345083, 2018; further: nearly all actives have a fitted effect of over 60% in size
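Viability of HEK 293 cells, plated at 250 cells/well, was judged by cellular ATP after compound treatment for 48 or 72 hr. Luminescence was imaged 10 min after CellTiter-Glo addition at room temperature.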
3T3 cytotox: Cytotoxic Profiling in NIH 3T3 Cell Line of Diverse Libraries Using Quantitative High-Throughput Screening. NIH 3T3 viability, CellTiter-Glo ATP luminescence, 48-72 h. Potency, µM (titrated, usually from 96.7 µM), actives largely listed as inhibitors. 94,000 compounds, 4.3% hits; further: nearly all actives have a fitted effect of over 55% in size
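NIH 3T3 cells at 400 cells/well received 23 nL of compound by pintool and were incubated 48 or 72 h at 37 °C. Viability was read as ATP-coupled CellTiter-Glo luminescence.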
Each line names hits and unclear results; the compound was inactive in the other large screens. The list is not random: actives were taken first. Their share in the collection is about 11%. Unless noted, the call rests on the fitted dose curve; in most records, active means well fitted curve in the direction sought with a large enough effect; inconclusive means small, poorly fitted or top-dose-only effect, or another doubt; inactive means no such curve, though single readings can be large; an effect the other way counts as inactive or inconclusive.

CCc1nc(-c2c3n(c(=O)n(Cc4cccc(Br)c4)c2=O)CCCC3)no1	HEK cytotox inconclusive, 3T3 cytotox inconclusive
CCN1c2cc(C(=O)Nc3cccc(OC)c3)ccc2C(=O)N2CCCCCC21 (stereo not given)	HEK cytotox 32µM, 3T3 cytotox inconclusive
Cn1c(=O)c2ccnn2c2ccc(C(=O)NCCN3CCC(N4CCCCC4)CC3)cc21	none
Cc1ccc([S+](=O)([O-])N2CCCC(N3C(=O)c4c(c(C)nn4-c4ccccc4)C3C(C)C)C2)cc1 (stereo not given)	none (no result: hNpr1 antagonist, FLuc inh)
O=C(CCC1CCN(C(=O)[C@H]2C[C@@H]3C=C[C@H]2C3)CC1)N1CCC(Cc2ccccc2)CC1	hNpr1 antagonist inconclusive, HEK cytotox 45µM, 3T3 cytotox inconclusive
O=C(c1ccsc1)N1CCC(N2CC(OCC3CC3)C23CCOCC3)CC1 (stereo not given)	none (no result: hNpr1 antagonist, FLuc inh)
Cc1ccc(SC2CCN(Cc3cc4n(n3)CCNC4)CC2)cc1	HEK cytotox 14.1µM, 3T3 cytotox 14.1µM
O=C(C1CC1)N1CCC(N2C(=O)C(OCC3CC3)C23CCOCC3)CC1 (stereo not given)	none
COC(=O)CNC(=O)C1CCCN(c2nccc(Nc3ccccc3F)n2)C1 (stereo not given)	none (no result: hNpr1 antagonist, FLuc inh)
O=C(NC1CCCCCC1)C1CCN(c2ccnc3ccnn23)CC1	HEK cytotox inconclusive (no result: hNpr1 antagonist, FLuc inh)
C=CCN(C)C(=O)C[C@@H]1c2nc(NC(=O)c3cccc(F)c3)sc2C[C@@H]2[C@](C)(CO)[C@H](O)CC[C@]21C	HEK cytotox inconclusive
O=C(NC1CCOCC1)C1CCCCN1Cc1ccc(-c2cccs2)cc1 (stereo not given)	HEK cytotox 45µM, 3T3 cytotox inconclusive (no result: hNpr1 antagonist, FLuc inh)
COc1cccc(-c2cc(C3CCN(S(=O)(=O)c4ccc(C#N)cc4)CC3)[nH]n2)c1	hNpr1 antagonist inconclusive, HEK cytotox 28µM, 3T3 cytotox 28µM
COc1cccc(CNC(=O)c2cn3cc(-c4cccc(C(F)(F)F)c4)sc3n2)c1	HEK cytotox inconclusive (no result: hNpr1 antagonist, FLuc inh)
O=C(NCC(=O)N1CCCCC1)c1ccc(-c2cnc3ccccc3c2)cc1	HEK cytotox 45µM, 3T3 cytotox inconclusive (no result: hNpr1 antagonist, FLuc inh)
CCN1CCC2(CC1)Cc1ccccc1CN(S(=O)(=O)c1ccccc1)C2	3T3 cytotox 31.6µM (no result: hNpr1 antagonist, FLuc inh)
COc1ccc(-c2cc(C(=O)N3CCOCC3)c3c(C4CCNC4)nn(C)c3n2)cc1 (stereo not given)	none (no result: hNpr1 antagonist, FLuc inh)
Clc1ccccc1CN1CC[C@H](c2nnc(-c3ccccc3)o2)C1	none
O=C(NCC1CN(C(=O)Nc2ccccc2)CC12CCOCC2)N1CCCC1 (stereo not given)	none (no result: hNpr1 antagonist, FLuc inh)
O=C1COCC2(CN(c3ccccc3)C2)CN1c1ccc(OC(F)(F)F)cc1	HEK cytotox 89µM, 3T3 cytotox 89µM
CC(C)CN1CC[C@H](c2nc3ccccc3n2C)C1	FLuc inh 22µM, HEK cytotox inconclusive
Cc1nn(-c2cccc(Br)c2)c(C)c1[C@@H]1C=C[C@@H](NCc2cccc(C#N)c2)C1	FLuc inh 39.8µM, HEK cytotox inconclusive, 3T3 cytotox inconclusive
O=C(NCCc1ccc(Cl)cc1)c1nc(-c2cccnc2)c2cnccn12	HEK cytotox inconclusive, 3T3 cytotox inconclusive
NC1(C(=O)N2CCCC(CCc3ccccc3F)C2)CCC1 (stereo not given)	HEK cytotox inconclusive
O=C(C1CCCN([S+](=O)([O-])c2cccs2)C1)N1CCC(c2nc3ccncc3[nH]2)CC1 (stereo not given)	none (no result: hNpr1 antagonist, FLuc inh)
Fc1cccc(-c2cc3c(cn2)CN(Cc2ccncc2)CCN3)c1	FLuc inh 40µM, HEK cytotox inconclusive
COCC(=O)N1CCCC(C(=O)N2CCC(c3nc4ncccc4[nH]3)CC2)C1 (stereo not given)	none (no result: hNpr1 antagonist, FLuc inh)
Cc1ncsc1C(=O)N1CCNc2cnc(Nc3cccc(C(F)(F)F)c3)nc2C1	hNpr1 antagonist inconclusive, HEK cytotox inconclusive, 3T3 cytotox inconclusive
CN(Cc1ccc(F)cc1)S(C)(=O)=O	none
O=C(NC1CCOCC1)[C@@H]1CCCN1c1ccnc2ccnn12	none (no result: hNpr1 antagonist, FLuc inh)
COc1ncccc1-c1cnc2n[nH]c(-c3ccc(F)cc3C)c2n1	HEK cytotox inconclusive, 3T3 cytotox 32µM
Cc1ccc(C2Cn3cnc(C(=O)N4CCC(C(=O)NC(C)c5ccccc5)CC4)c3CO2)cc1 (stereo not given)	FLuc inh 28µM
COCC(=O)N1CCN(C(=O)c2nc3cccnc3n(Cc3ccc(OC)cc3)c2=O)CC1	none (no result: hNpr1 antagonist, FLuc inh)
COc1ccc(Cl)cc1NC(=O)CC1CCCN(c2cnn(C)c(=O)c2)C1 (stereo not given)	3T3 cytotox inconclusive
Cn1cccc1C(=O)N1CCC(n2cc(-c3nc(-c4ccccc4)no3)nn2)C1 (stereo not given)	hNpr1 antagonist 18µM, FLuc inh inconclusive, HEK cytotox 45µM, 3T3 cytotox inconclusive
CC(=O)N1CCCC1C(=O)Nc1ccc(-c2nc3ccccc3o2)cc1 (stereo not given)	FLuc inh 16µM, HEK cytotox inconclusive
COc1ccc(C(=O)NCC2(COc3ccccc3)C[C@@H](O)[C@@H](O)C2)cc1 (stereo not given in full)	3T3 cytotox 45µM
CCn1ccc(C(=O)N2CCC3(CC2)CC(c2nnc(COC)o2)N(C)C3)n1 (stereo not given)	none (no result: hNpr1 antagonist, FLuc inh)
CS(=O)(=O)N1Cc2ccccc2CC2(CCN(Cc3ccccn3)C2)C1 (stereo not given)	none (no result: hNpr1 antagonist, FLuc inh)
COc1ccc(-c2noc([C@@H]3C[C@H](NS(=O)(=O)c4ccc(OC)cc4)CN3C)n2)cc1	hNpr1 antagonist inconclusive, FLuc inh 22µM, HEK cytotox 40µM, 3T3 cytotox inconclusive
CCn1ccc(C(=O)NC2CCCN(c3cc(-c4ccc(OC)cc4)[nH]n3)C2)n1 (stereo not given)	FLuc inh 28µM, HEK cytotox inconclusive
COc1cccc(-c2noc3c2CN(C(=O)c2ccc(C)cc2OC)CC3)c1	hNpr1 antagonist inconclusive, HEK cytotox inconclusive, 3T3 cytotox inconclusive
CCNC(=O)OC1CN(C(=O)c2ccc(C(C)(C)C)cc2)CCC(=O)N(C)c2ccccc21 (stereo not given)	HEK cytotox inconclusive (no result: hNpr1 antagonist, FLuc inh)
CCC1=C(C(=O)OC)C(c2ccc(C)cc2C)N2C(CC(=O)N3CCCCC3C)=CSC2=N1 (stereo not given)	HEK cytotox inconclusive, 3T3 cytotox inconclusive
COc1cccc(CC(=O)N2CCC3(CC2)CC(c2nc(C)no2)N(C)C3)c1 (stereo not given)	none (no result: hNpr1 antagonist, FLuc inh)
CCOc1ccccc1CN1CCO[C@@H](COC)[C@@H]1c1ccccc1	HEK cytotox 40µM (no result: hNpr1 antagonist, FLuc inh)
CN(CC(=O)N1CCC(CCOc2ccc(F)cc2)C1)S(=O)(=O)c1cccs1 (stereo not given)	hNpr1 antagonist inconclusive, HEK cytotox 50µM, 3T3 cytotox inconclusive
O=C(NCCc1ccccc1)NCC1CCC(=O)N(Cc2ccccc2)CC1 (stereo not given)	none (no result: hNpr1 antagonist, FLuc inh)
O=C(NC1CCN(c2nccc(Nc3ccccc3Cl)n2)CC1)c1ccccc1Cl	HEK cytotox 40µM, 3T3 cytotox inconclusive (no result: hNpr1 antagonist, FLuc inh)

Screens as filed in PubChem BioAssay.
